± gives the standard deviation of the averaged measurements.
Legend:
Test in all cases: relative enzymatic activity vs untreated control (fraction); higher = less inhibition
Conditions in all cases: 100 µM; incubation time: 2 h at 37 C
DNA gyrase = tested on: DNA gyrase
Description: (§1)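 In vitro enzymatic inhibition assays (ProFoldin kits) for 12 purified essential E. coli enzymes or complexes, each treated with 218 active antibacterial compounds at 100 µM for 2 h at 37°C. Read-outs were fluorescence or absorbance (phosphate detection, dye binding), converted to activity via standard curves and expressed relative to untreated DMSO controls.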

DNA helicase = DNA helicase (UniProt P0ACB1)
Sequence of DNA helicase (P0ACB1 whole entry): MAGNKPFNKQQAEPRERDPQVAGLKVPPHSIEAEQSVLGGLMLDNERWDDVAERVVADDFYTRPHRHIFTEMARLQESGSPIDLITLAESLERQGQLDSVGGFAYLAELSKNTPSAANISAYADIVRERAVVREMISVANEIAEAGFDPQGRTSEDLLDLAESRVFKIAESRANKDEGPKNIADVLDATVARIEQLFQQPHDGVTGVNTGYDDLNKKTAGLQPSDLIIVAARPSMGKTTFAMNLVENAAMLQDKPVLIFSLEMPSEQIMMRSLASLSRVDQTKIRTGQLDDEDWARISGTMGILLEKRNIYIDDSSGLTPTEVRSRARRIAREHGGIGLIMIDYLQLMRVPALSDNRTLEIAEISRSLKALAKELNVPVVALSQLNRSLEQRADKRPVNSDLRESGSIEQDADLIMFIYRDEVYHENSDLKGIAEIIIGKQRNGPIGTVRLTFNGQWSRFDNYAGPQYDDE
Description: as §1

DNA ligase = DNA ligase (UniProt B1XA82)
Sequence of DNA ligase (B1XA82 whole entry): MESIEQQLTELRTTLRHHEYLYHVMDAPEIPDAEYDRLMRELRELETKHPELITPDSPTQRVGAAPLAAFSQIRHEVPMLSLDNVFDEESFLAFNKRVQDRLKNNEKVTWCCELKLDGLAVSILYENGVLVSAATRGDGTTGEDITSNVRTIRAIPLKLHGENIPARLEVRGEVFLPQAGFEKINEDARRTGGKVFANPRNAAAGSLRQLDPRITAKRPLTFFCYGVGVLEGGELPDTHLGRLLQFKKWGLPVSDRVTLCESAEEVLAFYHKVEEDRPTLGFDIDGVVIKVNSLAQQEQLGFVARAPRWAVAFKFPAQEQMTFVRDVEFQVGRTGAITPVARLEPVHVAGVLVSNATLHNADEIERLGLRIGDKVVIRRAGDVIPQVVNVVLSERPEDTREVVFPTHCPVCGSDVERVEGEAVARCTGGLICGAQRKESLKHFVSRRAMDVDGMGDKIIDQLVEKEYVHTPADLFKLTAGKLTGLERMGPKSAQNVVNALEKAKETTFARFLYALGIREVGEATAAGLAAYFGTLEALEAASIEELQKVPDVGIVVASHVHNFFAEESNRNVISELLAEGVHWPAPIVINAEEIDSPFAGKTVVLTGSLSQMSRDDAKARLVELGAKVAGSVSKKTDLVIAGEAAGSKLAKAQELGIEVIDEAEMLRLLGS
Description: as §1

DNA polymerase = DNA polymerase (UniProt P10443)
Sequence of DNA polymerase (P10443 whole entry): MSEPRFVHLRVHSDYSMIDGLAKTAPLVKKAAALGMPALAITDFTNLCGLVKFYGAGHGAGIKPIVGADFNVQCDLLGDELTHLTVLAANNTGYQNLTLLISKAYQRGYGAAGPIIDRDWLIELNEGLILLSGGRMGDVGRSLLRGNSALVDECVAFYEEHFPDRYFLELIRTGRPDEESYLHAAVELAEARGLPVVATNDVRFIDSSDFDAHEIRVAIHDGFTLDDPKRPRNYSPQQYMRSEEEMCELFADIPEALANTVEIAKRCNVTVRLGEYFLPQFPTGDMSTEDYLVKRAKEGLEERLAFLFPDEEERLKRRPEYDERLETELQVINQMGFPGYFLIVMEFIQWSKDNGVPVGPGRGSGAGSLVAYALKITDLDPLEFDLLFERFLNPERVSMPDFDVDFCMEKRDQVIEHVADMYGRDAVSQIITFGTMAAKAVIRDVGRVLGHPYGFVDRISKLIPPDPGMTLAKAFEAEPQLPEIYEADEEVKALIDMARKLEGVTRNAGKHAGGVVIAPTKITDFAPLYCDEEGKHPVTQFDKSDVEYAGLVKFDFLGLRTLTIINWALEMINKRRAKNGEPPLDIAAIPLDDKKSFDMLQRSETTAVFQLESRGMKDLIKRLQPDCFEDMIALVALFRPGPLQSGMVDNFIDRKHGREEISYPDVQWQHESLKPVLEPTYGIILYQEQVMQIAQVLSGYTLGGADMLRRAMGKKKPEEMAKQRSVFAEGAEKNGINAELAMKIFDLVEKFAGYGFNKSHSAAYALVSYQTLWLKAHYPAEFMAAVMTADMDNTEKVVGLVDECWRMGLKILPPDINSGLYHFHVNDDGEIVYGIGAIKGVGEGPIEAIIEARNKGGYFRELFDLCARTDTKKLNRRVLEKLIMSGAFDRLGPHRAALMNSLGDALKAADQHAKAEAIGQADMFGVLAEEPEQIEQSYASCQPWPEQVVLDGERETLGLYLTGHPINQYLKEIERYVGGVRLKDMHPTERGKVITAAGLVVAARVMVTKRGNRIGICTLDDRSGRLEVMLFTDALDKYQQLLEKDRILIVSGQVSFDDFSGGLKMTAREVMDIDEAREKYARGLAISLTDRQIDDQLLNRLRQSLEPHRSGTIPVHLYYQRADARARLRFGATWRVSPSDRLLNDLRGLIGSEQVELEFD
Description: as §1

DNA primase = DNA primase (UniProt P0ABS7)
Sequence of DNA primase (P0ABS7 whole entry): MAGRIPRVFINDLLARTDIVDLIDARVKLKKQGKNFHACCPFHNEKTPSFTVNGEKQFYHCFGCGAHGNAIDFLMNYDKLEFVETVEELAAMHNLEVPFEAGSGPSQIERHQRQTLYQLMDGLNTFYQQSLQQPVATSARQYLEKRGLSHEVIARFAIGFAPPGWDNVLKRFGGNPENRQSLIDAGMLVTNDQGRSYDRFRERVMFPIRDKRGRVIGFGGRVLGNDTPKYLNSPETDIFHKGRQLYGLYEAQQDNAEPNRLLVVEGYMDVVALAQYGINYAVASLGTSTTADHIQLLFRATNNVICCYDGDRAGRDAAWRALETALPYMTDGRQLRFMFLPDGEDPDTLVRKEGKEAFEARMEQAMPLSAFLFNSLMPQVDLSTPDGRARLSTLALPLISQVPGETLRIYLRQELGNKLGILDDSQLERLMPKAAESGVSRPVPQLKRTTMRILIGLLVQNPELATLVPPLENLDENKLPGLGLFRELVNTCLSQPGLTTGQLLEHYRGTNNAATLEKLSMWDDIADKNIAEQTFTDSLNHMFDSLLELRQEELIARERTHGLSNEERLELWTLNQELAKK
Description: as §1

GlmU = GlmU (UniProt A7ZTU1)
Sequence of GlmU (A7ZTU1 whole entry, looked up): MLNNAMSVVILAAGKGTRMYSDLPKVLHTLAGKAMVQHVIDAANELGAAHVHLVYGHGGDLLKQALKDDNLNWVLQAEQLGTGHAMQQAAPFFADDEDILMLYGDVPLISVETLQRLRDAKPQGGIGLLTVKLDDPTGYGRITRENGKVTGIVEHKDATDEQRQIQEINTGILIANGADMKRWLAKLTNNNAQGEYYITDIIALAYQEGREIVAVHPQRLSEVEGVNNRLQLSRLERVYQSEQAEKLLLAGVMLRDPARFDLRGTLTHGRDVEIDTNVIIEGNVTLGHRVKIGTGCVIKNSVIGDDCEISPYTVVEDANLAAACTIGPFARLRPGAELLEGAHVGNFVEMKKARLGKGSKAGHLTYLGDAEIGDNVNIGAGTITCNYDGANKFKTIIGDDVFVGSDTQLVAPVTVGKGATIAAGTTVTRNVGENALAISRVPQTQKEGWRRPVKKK
Description: as §1

Guanlyate kinase = Guanlyate kinase (UniProt Q0TBG1)
Sequence of Guanlyate kinase (Q0TBG1 whole entry): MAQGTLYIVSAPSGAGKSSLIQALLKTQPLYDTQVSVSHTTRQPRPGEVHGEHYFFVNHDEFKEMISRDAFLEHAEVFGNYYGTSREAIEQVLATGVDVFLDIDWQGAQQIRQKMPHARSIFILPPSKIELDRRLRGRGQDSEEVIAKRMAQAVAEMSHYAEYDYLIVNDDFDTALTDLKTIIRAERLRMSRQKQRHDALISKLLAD
Description: as §1

MurA = MurA (UniProt Q3YX52)
Sequence of MurA (Q3YX52 whole entry): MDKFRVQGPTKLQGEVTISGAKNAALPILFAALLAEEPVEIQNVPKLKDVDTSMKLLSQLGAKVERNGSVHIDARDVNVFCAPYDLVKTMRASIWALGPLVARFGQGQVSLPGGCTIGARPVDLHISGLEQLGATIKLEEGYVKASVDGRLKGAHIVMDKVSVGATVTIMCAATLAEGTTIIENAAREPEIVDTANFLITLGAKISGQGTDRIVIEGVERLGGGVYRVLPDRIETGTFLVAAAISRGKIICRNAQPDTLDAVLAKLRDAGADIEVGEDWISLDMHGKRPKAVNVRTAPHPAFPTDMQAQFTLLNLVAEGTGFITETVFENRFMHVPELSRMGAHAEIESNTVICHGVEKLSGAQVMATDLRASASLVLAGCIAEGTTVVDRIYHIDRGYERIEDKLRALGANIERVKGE
Description: as §1

MurD = target: T1, MurD (UniProt P14900)
T1 sequence (whole entry): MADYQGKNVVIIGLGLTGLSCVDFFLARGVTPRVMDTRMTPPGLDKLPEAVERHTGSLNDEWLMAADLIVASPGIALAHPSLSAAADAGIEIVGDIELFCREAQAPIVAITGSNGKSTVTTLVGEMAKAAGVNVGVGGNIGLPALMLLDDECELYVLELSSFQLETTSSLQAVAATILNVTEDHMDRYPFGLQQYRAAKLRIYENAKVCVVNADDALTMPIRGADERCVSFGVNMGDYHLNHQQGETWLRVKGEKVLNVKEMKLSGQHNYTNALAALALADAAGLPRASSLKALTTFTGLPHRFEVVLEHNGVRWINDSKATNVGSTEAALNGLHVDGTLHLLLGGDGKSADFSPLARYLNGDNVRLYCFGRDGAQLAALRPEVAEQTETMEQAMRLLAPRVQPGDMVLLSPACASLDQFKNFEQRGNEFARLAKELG
Description: as §1

MurF = target: T2, MurF (UniProt P11880)
T2 sequence (whole entry): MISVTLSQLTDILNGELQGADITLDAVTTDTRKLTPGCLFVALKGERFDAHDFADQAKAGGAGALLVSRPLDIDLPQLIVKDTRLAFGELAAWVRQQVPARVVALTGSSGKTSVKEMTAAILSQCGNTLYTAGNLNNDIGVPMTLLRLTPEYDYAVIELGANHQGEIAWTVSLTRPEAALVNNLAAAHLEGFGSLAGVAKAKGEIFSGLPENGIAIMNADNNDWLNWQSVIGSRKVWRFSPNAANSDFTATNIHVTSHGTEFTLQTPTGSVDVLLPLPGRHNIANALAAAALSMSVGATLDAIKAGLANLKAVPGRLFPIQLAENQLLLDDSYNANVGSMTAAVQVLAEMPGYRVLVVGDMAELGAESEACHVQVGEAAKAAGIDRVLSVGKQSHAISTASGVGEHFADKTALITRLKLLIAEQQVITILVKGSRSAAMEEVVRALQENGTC
Description: as §1

RNA polymerase = tested on: RNA polymerase
Description: as §1

Row | SMILES | relative enzymatic activity (DNA gyrase) | relative enzymatic activity (DNA helicase) | relative enzymatic activity (DNA ligase) | relative enzymatic activity (DNA polymerase) | relative enzymatic activity (DNA primase) | relative enzymatic activity (GlmU) | relative enzymatic activity (Guanlyate kinase) | relative enzymatic activity (MurA) | relative enzymatic activity (MurD) | relative enzymatic activity (MurF) | relative enzymatic activity (RNA polymerase)
1 | NCc1ccccc1CC(=O)NC1C(=O)N2C(C(=O)O)=C(CSc3nnnn3CC(=O)O)CSC12 (stereo not given) | 1.03 ± 0.026 | 0.487 ± 0.014 | 1.19 ± 0.037 | 1.38 ± 0.51 | 0.683 ± 0.18 | 1.05 ± 0.23 | 0.988 ± 0.13 | 0.08776 ± 0.00022 | 0.581 ± 0.39 | 0.979 ± 0.2 | 0.979 ± 0.23
2 | N[C@H]1CCN(c2nc3c(cc2F)c(=O)c(C(=O)O)cn3-c2ccc(F)cc2F)C1 | 0.206 ± 0.29 | 0.461 ± 0.041 | 0.91 ± 0.23 | 1.17 ± 0.24 | 0.774 ± 0.035 | 0.955 ± 0.026 | 0.852 ± 0.12 | 0.521 ± 0.22 | 0.586 ± 0.39 | 0.924 ± 0.25 | 0.929 ± 0.12
3 | CON=C(C(=O)NC1C(=O)N2C(C(=O)[O-])=C(CSc3nc(=O)c([O-])nn3C)CSC12)c1csc(N)n1.O.O.O.[Na+].[Na+] (stereo not given) | 0.7 ± 0.45 | 0.48 ± 0.015 | 1.29 ± 0.4 | 1.13 ± 0.23 | 0.69 ± 0.18 | 0.996 ± 0.014 | 0.914 ± 0.065 | 0.124 ± 0.03 | 0.583 ± 0.4 | 0.955 ± 0.21 | 0.843 ± 0.073
4 | CCCC[P+](CCCC)(CCCC)Cc1ccc(NC(=O)[C@H](Cc2ccc3ccccc3c2)N/C(=N/C2CCCCC2)NC2CCCCC2)cc1 | 0.00696 ± 0.0098 | 0.0186 ± 0.0015 | 1.08 ± 0.094 | 0.73 ± 0.026 | 0.595 ± 0.0097 | 0.134 ± 0.011 | 0.223 ± 0.023 | 0.0355 ± 0.0073 | 0.167 ± 0.12 | 0.108 ± 0.017 | 0.346 ± 0.01
5 | CC1CN(c2c(F)c(F)c3c(=O)c(C(=O)O)cn(C4CC4)c3c2F)CC(C)N1 (stereo not given) | 0.063 ± 0.089 | 0.599 ± 0.21 | 1.09 ± 0.085 | 0.509 ± 0.72 | 0.8561 ± 0.0075 | 0.97 ± 0.066 | 0.949 ± 0.073 | 0.676 ± 0.015 | 0.597 ± 0.41 | 1.09 ± 0.014 | 0.847 ± 0.13
6 | CCCCCCCCCCCCC[N+](C)(C)Cc1ccccc1 | 0.675 ± 0.95 | 0.0123 ± 0.0012 | 0.955 ± 0.043 | 1.04 ± 0.27 | 0.787 ± 0.099 | 0.0868 ± 0.0048 | 0.396 ± 0.0083 | 0.0305 ± 0.016 | 0.0614 ± 0.011 | 0.177 ± 0.064 | 0.919 ± 0.13
7 | O=C(NO)c1cn(-c2cccc(C(=O)N3CCC4(CC3)C(=O)NCN4c3ccccc3)c2)nn1 | ≤ 0 | 0.0673 ± 0.0027 | 0.205 ± 0.025 | 0.00452 ± 0.00034 | ≤ 0 | 0.656 ± 0.088 | ≤ 0 | 0.245 ± 0.072 | 0.36 ± 0.22 | 0.634 ± 0.13 | 0.00747 ± 0.0021
8 | Nc1c2ccccc2nc2ccccc12 | 0.766 ± 0.37 | 0.595 ± 0.097 | 0.519 ± 0.092 | 1.01 ± 0.28 | 0.573 ± 0.14 | 0.933 ± 0.059 | 0.3108 ± 0.001 | 0.74 ± 0.14 | 0.589 ± 0.38 | 0.94 ± 0.25 | 0.505 ± 0.016
9 | COC1(NC(=O)Cc2cccs2)C(=O)N2C(C(=O)[O-])=C(COC(N)=O)CSC21.[Na+] (stereo not given) | 1.11 ± 0.041 | 0.48 ± 0.015 | 0.855 ± 0.14 | 1.41 ± 0.51 | 0.663 ± 0.13 | 0.984 ± 0.011 | 1.08 ± 0.062 | 0.0814 ± 0.021 | 0.574 ± 0.37 | 1.01 ± 0.21 | 0.829 ± 0.017
10 | O=c1[nH]c(=O)n([C@@H]2C[C@@H](O)[C@@H](CO)O2)cc1F | 1.07 ± 0.043 | 0.591 ± 0.15 | 0.947 ± 0.062 | 0.708 ± 0.44 | 0.873 ± 0.022 | 1.03 ± 0.065 | 0.967 ± 0.1 | 0.74 ± 0.18 | 0.604 ± 0.39 | 1.01 ± 0.22 | 0.834 ± 0.019
11 | CNC1C(O)C(NC)C2OC3(O)C(=O)CC(C)OC3OC2C1O.Cl.Cl (stereo not given) | 0.963 ± 0.22 | 0.484 ± 0.0079 | 1.07 ± 0.22 | 1.35 ± 0.45 | 0.693 ± 0.19 | 1.02 ± 0.015 | 0.421 ± 0.021 | 0.4888 ± 0.0032 | 0.533 ± 0.35 | 0.898 ± 0.16 | 0.871 ± 0.064
12 | NCCONC(=O)[C@@H]1CC[C@@H]2CN1C(=O)N2OS(=O)(=O)O | 0.796 ± 0.34 | 0.527 ± 0.074 | 1.08 ± 0.078 | 1.13 ± 0.22 | 0.762 ± 0.033 | 1.02 ± 0.082 | 1.01 ± 0.12 | 0.709 ± 0.27 | 0.562 ± 0.36 | 0.971 ± 0.24 | 0.902 ± 0.075
13 | CCCN1C[C@H](C)[C@@H](O)[C@](C)(O)[C@@H](CC)OC(=O)[C@H](C)[C@@H](O[C@H]2C[C@@](C)(OC)[C@@H](O)[C@H](C)O2)[C@H](C)[C@@H](O[C@@H]2O[C@H](C)C[C@H](N(C)C)[C@H]2O)[C@](C)(O)C[C@H]1C | 0.764 ± 0.38 | 0.556 ± 0.17 | 0.802 ± 0.014 | 1.09 ± 0.11 | 0.868 ± 0.012 | 1.073 ± 0.0078 | 0.858 ± 0.12 | 0.761 ± 0.074 | 0.596 ± 0.42 | 0.968 ± 0.17 | 0.766 ± 0.12
14 | CC1c2cccc(O)c2C(=O)C2=C(O)C3(O)C(=O)C(C(N)=O)=C(O)C(N(C)C)C3C(O)C21.Cl (stereo not given) | 0.996 ± 0.098 | 0.728 ± 0.41 | 1.05 ± 0.12 | 1.34 ± 0.32 | 0.734 ± 0.2 | 0.971 ± 0.048 | 1.12 ± 0.046 | 0.431 ± 0.093 | 0.572 ± 0.37 | 0.943 ± 0.17 | 0.9639 ± 0.0043
15 | CO/N=C(\C(=O)N[C@@H]1C(=O)N2C(C(=O)O)=C(CSC(=O)c3ccco3)CS[C@H]12)c1csc(N)n1 | 0.0013 ± 0.0018 | 0.049 ± 0.0096 | 0.817 ± 0.063 | 0.312 ± 0.026 | 0.533 ± 0.092 | 0.492 ± 0.17 | 0.778 ± 0.12 | 0.0403 ± 0.017 | 0.125 ± 0.094 | 0.82 ± 0.26 | 0.602 ± 0.68

Reference: the supplement of paper PMC9446081
